Experimental data published in PubChem BioAssay (NCATS).
Values joined by “and” are separate entries in the source; they are usually repeats but may differ in a detail not shown here. Equal values may be shown once. Records with an inconclusive call do not appear. Active and inactive are the calls of the source. Unless noted, calls come from the whole dose curve; as a rule, active = well fitted curve in the direction sought with a large enough effect; inconclusive = small, poorly fitted or top-dose-only effect, or another doubt; inactive = no such curve, though single readings can be large; an effect the other way counts as inactive or inconclusive.

Tests used:
[1] = qHTS assay for small molecule agonists of retinoid X receptor alpha signaling (AID 588544; calls by dose curve;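 for activation: 0% = DMSO basal wells and 100% = reference agonist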); conditions: HEK293T RXRa-UAS-bla, beta-lactamase reporter, 18 h; 530 nm emission
[2] = biological target: Retinoic acid receptor RXR-alpha (Homo sapiens) (UniProt P19793); test: as above; conditions: HEK293T RXRa-UAS-bla, beta-lactamase reporter, 18 h; series mostly up to 76.7 µM
[3] = biological target: Thyroid hormone receptor beta (Homo sapiens) (UniProt P10828); test: qHTS assay for small molecule agonists of thyroid hormone receptor beta signaling (AID 588545; calls by dose curve;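 note: 0% = DMSO only and 100% = 10 nM T3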); conditions: TR-UAS-bla GripTite HEK 293, beta-lactamase ratio, agonist mode, 18 h, percent of T3 response, DMSO as zero; series mostly up to 76.7 µM
How it was run: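 TR-UAS-bla-GripTite HEK 293 cells in medium with 2% charcoal/dextran FBS, 0.1 mM NEAA and 1 mM sodium pyruvate were treated with titrated compounds for 18 hrs at 37 C. Beta-lactamase reporter was read with CCF4 dye (ex 405, em 460/530 nm); EC50 from Hill fits.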

[4] = qHTS assay for small molecule antagonists of retinoid X receptor alpha signaling (AID 588546; active = well fitted inhibition curve with a large enough effect in the signal ratio, with a control signal flat, not every such curve was filed as active; the % refers to the signal ratio;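 note: cells stimulated with 9-cis-retinoic acid as agonist; % is set by controls: 0 for no effect and ±100 for the full control effect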); conditions: HEK293T RXRa-UAS-bla, beta-lactamase ratio, antagonist mode; measured here: W530 green channel, cytotoxicity proxy
How it was run: (§1)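 Beta-lactamase reporter inhibition, read as CCF4 fluorescence ratio (ex 405, em 460/530 nm) after 2 h at RT. HEK293T UAS-bla cells, 2500/well, were stimulated with 9-cis-RA at 500 or 100 nM final alongside test compound for 18 h at 37 C.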

[5] = biological target: Retinoic acid receptor RXR-alpha (Homo sapiens) (UniProt P19793); test: as above; conditions: HEK293T RXRa-UAS-bla, beta-lactamase ratio, antagonist mode
How it was run: as §1

[6] = biological target: Thyroid hormone receptor beta (Homo sapiens) (UniProt P10828); test: qHTS assay for small molecule antagonists of thyroid hormone receptor beta signaling (AID 588547; active = well fitted inhibition curve with a large enough effect in the signal ratio, with a control signal flat, not every such curve was filed as active; the % refers to the signal ratio;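 note: cells stimulated with 0.4 nM T3 agonist during compound exposure; % is set by controls: 0 for no effect and ±100 for the full control effect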); conditions: TR-UAS-bla HEK293, beta-lactamase ratio, antagonist mode, 18 h
How it was run: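 Inhibition of T3-driven (0.4nM final) beta-lactamase reporter activity was measured over 0.59 nM to 92 uM compound after 18 h at 37 C. The cells were GripTite HEK293 TR-UAS-bla in charcoal/dextran-stripped serum, with CCF4 ratio read-out and IC50 from Hill fits.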

[7] = biological target: Voltage-gated inwardly rectifying potassium channel KCNH2 (Homo sapiens) (UniProt Q12809); test: qHTS Assay for Small Molecule Inhibitors of the Human hERG Channel Activity (AID 588834); conditions: U2OS BacMam hERG, FluxOR thallium flux fluorescence; series mostly up to 92.2 µM;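 note: top concentration of the series differs between compounds; % is set by controls: 0 for no effect and ±100 for the full control effect; lower thallium flux fluorescence means stronger hERG block; nearly all actives have a fitted effect of over 50% in size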
How it was run: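 Blockade is seen as reduced FluxOR thallium-flux fluorescence in U2OS cells expressing hERG from a BacMam construct, in Opti-MEM with 2% FCS. Concentration-response data fitted to the Hill equation for AC50.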

[8] = qHTS assay for small molecule activators of the p53 signaling pathway (AID 651743; active = well fitted activation curve with a large enough effect in the signal ratio, not every such curve was filed as active; the % refers to the signal ratio; note: % of control where 0% means no effect); conditions: HCT-116 p53RE-bla, beta-lactamase FRET ratio, 16 h; stronger effect = higher value
How it was run: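 Screen for p53 pathway agonists uses stably transfected p53RE-bla HCT-116 cells, 4,000 per well, treated 16 h at 37 C with compounds in DMSO.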

[9] = qHTS assay for small molecule activators of the nuclear factor-kappa B (NF-kB) signaling pathway (AID 651749; active = well fitted activation curve with a large enough effect in the signal ratio; the % refers to the signal ratio; note: % of control where 0% means no effect); conditions: NF-kB-bla ME-180 cells, beta-lactamase FRET ratio, 16 h; stronger effect = higher value
How it was run: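 Stably transfected ME-180 line; NF-kB response element upstream of beta-lactamase. Treatment: compound or DMSO, 16 hr. Detection: fluorescent FRET substrate.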

[10] = qHTS assay for small molecule disruptors of the mitochondrial membrane potential - 1 hr assay (AID 651754; calls by dose curve; note: % is set by controls: 0 for no effect and ±100 for the full control effect; nearly all actives have a fitted effect of over 35% in size); conditions: series mostly up to 92.2 µM
How it was run: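 Steps: seed HepG2 cells and let attach overnight; pin-transfer compound or vehicle; incubate 1 hr at 37C; add Mito-MPS dye for 30 min; read two-channel fluorescence for monomer and aggregate forms.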

[11] = biological target: Tumor necrosis factor (Homo sapiens) (UniProt P01375); test: qHTS assay to identify small molecules that stimulate Tumor Necrosis Factor-alpha (TNF-alpha) secretion (AID 651757; active = well fitted curve in the direction sought with a large enough effect in the signal ratio; the % refers to the signal ratio; note: 0% is about no effect); conditions: Human cells, HTRF 665/615 ratio; series mostly up to 92.2 µM
How it was run: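 Secreted TNF-alpha from compound-treated THP-1 cells (17 hrs, 37 C) was quantified with a homogeneous time-resolved fluorescence antibody assay.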

[12] = qHTS assay for environmental chemicals that activate the Aryl hydrocarbon Receptor (AhR) signaling pathway (AID 651777); conditions: 1A2-DRE human hepatoma cells, luciferase, 24 h; activation: stronger effect = higher value; note: % of control where 0% means no effect; nearly all actives have a fitted effect of over 15% in size
How it was run: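 1A2-DRE human hepatoma reporter line; 1,200 cells/well; cmpd or DMSO 24 h, 37 C/5% CO2; One-Glo 30 min RT; luciferase lum.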

[13] = biological target: Peroxisome proliferator-activated receptor alpha (Homo sapiens) (UniProt Q07869); test: qHTS assay for small molecule agonists of the peroxisome proliferator-activated receptor alpha (PPARalpha) signaling pathway (AID 651778); conditions: PathHunter PPARalpha complementation, chemiluminescence, 6 h; stronger effect = higher value; note: % of control where 0% means no effect
How it was run: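 Chemiluminescence from complemented enzyme reported PPARalpha activation in cells after 6 hr of compound treatment at 37 C. The detection reagent was incubated for 60 min at room temperature, and compounds were scored as agonists.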

[14] = biological target: Nuclear receptor ROR-gamma (Homo sapiens) (UniProt P51449); test: qHTS assay for small molecule antagonists of the retinoid-related orphan receptor gamma (ROR-gamma) signaling pathway (AID 651802); conditions: ROR-gamma antagonist cell reporter assay; series mostly up to 92.2 µM;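 note: CHO cells with doxycycline-induced ROR-gamma expression; % is set by controls: 0 for no effect and ±100 for the full control effect; nearly all actives have a fitted effect of over 60% in size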
How it was run: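 Antagonism is scored as a fall in luminescence from a RORE-luciferase reporter in CHO cells expressing ROR under a TET-inducible promoter, measured 16hr after doxycycline induction in the presence of compound.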

[15] = qHTS assay for small molecule agonists of the antioxidant response element (ARE) signaling pathway measured by Nrf2-dependant transcriptional activity (AID 720636; active = well fitted curve in the direction sought with a large enough effect in the repeat runs; an effect the other way counts as inactive or inconclusive;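 note: HepG2 cells with an ARE-driven luciferase reporter; % of control where 0% means no effect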); conditions: ARE-luc HepG2, Nrf2 luciferase reporter, 16 h; series mostly up to 92.4 µM
How it was run: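 Cells: ARE-luc HepG2 with Nrf2-responsive luciferase. Medium contained 1% dialyzed FBS. Compound exposure lasted 16 hr at 37 C and 5% CO2, followed by ONE-Glo luciferase detection.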

[16] = qHTS assay for small molecule antagonists of the retinoid-related orphan receptor gamma (ROR-gamma) signaling pathway - cell viability counter screen (AID 720652; active = well fitted curve in the direction sought with a large enough effect in the repeat runs; an effect the other way counts as inactive or inconclusive;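 note: CHO reporter cells with doxycycline-induced ROR-gamma expression; compound exposure lasted 16 hr before ATP read; % is set by controls: 0 for no effect and ±100 for the full control effect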); conditions: RORgamma reporter cell line viability counter screen; series mostly up to 92.2 µM
How it was run: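 Cytotoxicity is quantified via intracellular ATP (CellTiter-Glo luminescence) in doxycycline-induced CHO ROR response element-luciferase reporter cells treated with compound for 16 hr at 37 C, 5% CO2.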

[17] = qHTS assay for small molecule agonists of the antioxidant response element (ARE) signaling pathway measured by Nrf2-dependant transcriptional activity - cell viability counter screen (AID 720653; active = well fitted curve in the direction sought with a large enough effect in the repeat runs; an effect the other way counts as inactive or inconclusive; note: % is set by controls: 0 for no effect and ±100 for the full control effect); conditions: ARE-bla HepG2 viability, CellTiter-Glo ATP luminescence, 16 h; stronger effect = lower value
How it was run: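 Cytotoxicity counter screen: intracellular ATP quantified by CellTiter-Glo luminescence in the same ARE-bla HepG2 plates, after 16 h compound exposure and a 2 h beta-lactamase substrate step.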

[18] = qHTS assay to identify small molecules that stimulate interleukin-8 (IL-8) secretion (AID 651758; active = well fitted activation curve with a large enough effect in the signal ratio; the % refers to the signal ratio; note: 0% is about no effect); conditions: HTRF ratio (665/615); series mostly up to 92.2 µM
How it was run: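 Secreted IL-8 measured by TR-FRET sandwich (cryptate and XL665 antibodies) from THP-1 cells exposed to compound overnight (16 hrs, 37 C).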

[19] = qHTS assay for small molecule disruptors of the mitochondrial membrane potential - 5 hr assay (AID 651755; calls by dose curve; note: % is set by controls: 0 for no effect and ±100 for the full control effect; nearly all actives have a fitted effect of over 40% in size); conditions: JC-1-type ratio dye; series mostly up to 92.2 µM
How it was run: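 HepG2, 2,000 cells/well, overnight attach; cpd or DMSO 5 hr, 37C/5% CO2; Mito-MPS 30 min 37C; fluor 490/535 + 540/590 nm.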

Retinoic acid receptor RXR-alpha (Homo sapiens), sequence (P19793 whole entry, looked up): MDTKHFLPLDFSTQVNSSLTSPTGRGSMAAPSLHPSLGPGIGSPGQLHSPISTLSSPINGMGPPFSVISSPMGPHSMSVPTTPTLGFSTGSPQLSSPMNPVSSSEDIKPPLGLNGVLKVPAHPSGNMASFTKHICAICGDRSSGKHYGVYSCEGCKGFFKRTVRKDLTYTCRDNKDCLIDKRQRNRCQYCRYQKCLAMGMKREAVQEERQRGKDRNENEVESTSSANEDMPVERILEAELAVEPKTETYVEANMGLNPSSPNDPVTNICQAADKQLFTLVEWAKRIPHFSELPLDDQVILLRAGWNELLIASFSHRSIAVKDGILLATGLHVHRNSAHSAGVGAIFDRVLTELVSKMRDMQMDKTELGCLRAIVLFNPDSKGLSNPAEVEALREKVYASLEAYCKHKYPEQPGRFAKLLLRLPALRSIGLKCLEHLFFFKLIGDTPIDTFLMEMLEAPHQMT
Thyroid hormone receptor beta (Homo sapiens), sequence (P10828 whole entry, looked up): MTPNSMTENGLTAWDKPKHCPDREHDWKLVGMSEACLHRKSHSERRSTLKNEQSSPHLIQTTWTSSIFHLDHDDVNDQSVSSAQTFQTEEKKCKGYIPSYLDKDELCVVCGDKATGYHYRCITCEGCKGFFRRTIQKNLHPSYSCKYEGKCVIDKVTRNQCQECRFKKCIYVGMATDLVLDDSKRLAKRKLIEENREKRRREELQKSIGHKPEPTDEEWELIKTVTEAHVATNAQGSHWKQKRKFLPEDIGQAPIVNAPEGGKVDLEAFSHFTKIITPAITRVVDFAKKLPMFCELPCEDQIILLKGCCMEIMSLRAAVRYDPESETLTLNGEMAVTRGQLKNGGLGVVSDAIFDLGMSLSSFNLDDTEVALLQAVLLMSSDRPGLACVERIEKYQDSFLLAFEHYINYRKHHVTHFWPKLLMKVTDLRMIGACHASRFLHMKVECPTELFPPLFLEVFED
Tumor necrosis factor (Homo sapiens), sequence (P01375 whole entry, looked up): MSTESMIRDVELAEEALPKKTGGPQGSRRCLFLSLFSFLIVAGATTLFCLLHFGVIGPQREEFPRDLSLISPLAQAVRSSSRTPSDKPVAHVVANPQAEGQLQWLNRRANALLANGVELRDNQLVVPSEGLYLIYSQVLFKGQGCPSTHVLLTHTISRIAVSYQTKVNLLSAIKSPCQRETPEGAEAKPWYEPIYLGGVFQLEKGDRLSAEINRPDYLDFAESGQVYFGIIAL
Nuclear receptor ROR-gamma (Homo sapiens), sequence (P51449 whole entry, looked up): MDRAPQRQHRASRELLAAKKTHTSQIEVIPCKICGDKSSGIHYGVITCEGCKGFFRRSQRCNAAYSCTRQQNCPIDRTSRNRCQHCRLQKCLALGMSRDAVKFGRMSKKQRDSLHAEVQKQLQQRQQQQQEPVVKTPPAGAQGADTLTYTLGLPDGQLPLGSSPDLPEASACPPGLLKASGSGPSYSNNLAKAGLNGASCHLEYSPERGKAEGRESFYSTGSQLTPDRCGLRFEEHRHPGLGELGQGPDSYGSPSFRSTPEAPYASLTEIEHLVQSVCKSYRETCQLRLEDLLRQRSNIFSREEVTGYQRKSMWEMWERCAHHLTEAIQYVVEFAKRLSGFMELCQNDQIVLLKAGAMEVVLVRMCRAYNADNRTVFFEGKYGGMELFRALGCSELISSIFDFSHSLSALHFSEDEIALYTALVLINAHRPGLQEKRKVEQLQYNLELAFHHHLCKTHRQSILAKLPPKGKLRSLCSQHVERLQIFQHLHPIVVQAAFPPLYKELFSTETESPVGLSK
Voltage-gated inwardly rectifying potassium channel KCNH2 (Homo sapiens), sequence (Q12809 whole entry, looked up): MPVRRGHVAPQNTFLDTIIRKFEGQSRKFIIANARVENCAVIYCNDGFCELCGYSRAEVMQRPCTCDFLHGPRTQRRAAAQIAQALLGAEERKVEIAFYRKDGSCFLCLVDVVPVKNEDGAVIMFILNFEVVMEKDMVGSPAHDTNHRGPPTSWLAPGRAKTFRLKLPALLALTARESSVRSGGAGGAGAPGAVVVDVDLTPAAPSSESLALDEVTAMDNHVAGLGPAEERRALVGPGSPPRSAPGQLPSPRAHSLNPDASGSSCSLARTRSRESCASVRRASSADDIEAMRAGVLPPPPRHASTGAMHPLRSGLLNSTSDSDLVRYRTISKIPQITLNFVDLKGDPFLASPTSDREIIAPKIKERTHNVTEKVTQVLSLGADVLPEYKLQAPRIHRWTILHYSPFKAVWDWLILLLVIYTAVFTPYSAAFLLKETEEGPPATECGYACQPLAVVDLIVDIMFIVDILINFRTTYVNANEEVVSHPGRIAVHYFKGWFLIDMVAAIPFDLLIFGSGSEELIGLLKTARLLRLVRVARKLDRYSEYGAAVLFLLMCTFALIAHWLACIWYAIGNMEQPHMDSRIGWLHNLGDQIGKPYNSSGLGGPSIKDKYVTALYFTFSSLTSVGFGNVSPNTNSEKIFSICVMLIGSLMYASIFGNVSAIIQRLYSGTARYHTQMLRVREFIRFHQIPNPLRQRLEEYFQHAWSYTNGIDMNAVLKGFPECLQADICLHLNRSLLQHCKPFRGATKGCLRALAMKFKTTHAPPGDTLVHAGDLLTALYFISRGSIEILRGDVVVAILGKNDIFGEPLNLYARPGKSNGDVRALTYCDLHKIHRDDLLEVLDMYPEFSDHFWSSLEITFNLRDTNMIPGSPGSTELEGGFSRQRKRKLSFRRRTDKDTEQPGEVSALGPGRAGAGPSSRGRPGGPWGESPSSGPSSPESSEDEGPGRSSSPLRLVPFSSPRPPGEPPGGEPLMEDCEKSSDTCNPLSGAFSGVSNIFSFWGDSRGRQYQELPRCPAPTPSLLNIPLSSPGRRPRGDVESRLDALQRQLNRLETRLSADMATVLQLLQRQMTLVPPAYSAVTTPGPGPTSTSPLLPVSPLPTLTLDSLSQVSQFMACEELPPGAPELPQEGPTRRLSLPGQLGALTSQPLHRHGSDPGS
Peroxisome proliferator-activated receptor alpha (Homo sapiens), sequence (Q07869 whole entry, looked up): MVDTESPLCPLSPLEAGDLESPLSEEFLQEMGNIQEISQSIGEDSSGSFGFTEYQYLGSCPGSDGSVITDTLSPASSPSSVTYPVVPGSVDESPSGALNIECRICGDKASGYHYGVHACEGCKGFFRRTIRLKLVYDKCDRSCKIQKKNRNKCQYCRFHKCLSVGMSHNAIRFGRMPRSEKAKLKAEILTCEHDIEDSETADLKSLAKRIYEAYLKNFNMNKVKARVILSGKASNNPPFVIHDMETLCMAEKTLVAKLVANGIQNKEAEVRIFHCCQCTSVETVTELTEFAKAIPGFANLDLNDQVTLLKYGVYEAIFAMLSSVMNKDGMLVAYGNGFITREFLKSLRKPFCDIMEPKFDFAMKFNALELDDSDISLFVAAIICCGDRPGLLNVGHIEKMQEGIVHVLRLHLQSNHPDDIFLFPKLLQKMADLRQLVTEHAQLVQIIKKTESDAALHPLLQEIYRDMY

| Structure (SMILES) | max response [1] | outcome [2] | outcome [3] | max response [4] | max response [5] | activity change % (negative = inhibition) [6] | Potency [7] | activation [8] | activation [9] | Potency [10] | Potency [11] | activation [12] | max response [13] | Potency [14] | outcome [15] | Potency [16] | max response [17] | Potency [18] | Potency [19] |
| --- | --- | --- | --- | --- | --- | --- | --- | --- | --- | --- | --- | --- | --- | --- | --- | --- | --- | --- | --- |
| Nc1ccccc1S(=O)(=O)O | 0.0246% | inactive | inactive | -2.85% | 1.63% (inactive) | 5.88% (inactive) | inactive | -0.779% (inactive) | -0.0968% (inactive) | inactive | inactive | -0.162% (inactive) | -3.61% (inactive) | inactive | inactive | inactive | -0.944% (inactive) |  |  |
| C=CC(=O)NC(C)C | -3.51% | inactive | inactive | 5.01% | 0.568% (inactive) | -0.537% (inactive) | inactive | -0.785% (inactive) | 0.588% (inactive) | inactive | inactive | -0.429% (inactive) | -6.08% (inactive) |  | inactive | inactive | -7.91% (inactive) | inactive |  |
| COC(=O)CCCC(=O)OC | -5.09% | inactive | inactive | -9.56% | -11% (inactive) | -27% (inactive) | inactive | -1.04% (inactive) | -0.14% (inactive) |  | inactive |  | -1.53% (inactive) | inactive | inactive | inactive | 4.37% (inactive) |  |  |
| O=C(O)c1ccc(CO)o1 | -7.5% | inactive | inactive | -4.49% | -4.1% (inactive) | -7.49% (inactive) | inactive | -2.63% (inactive) | 0.608% (inactive) |  | inactive | -0.734% (inactive) | 15% (inactive) | inactive | inactive | inactive | -10.4% (inactive) |  | inactive |
| O=C(O)c1ccccc1[N+](=O)[O-] | -10.1% | inactive | inactive | -4.69% | 2.43% (inactive) | 6.51% (inactive) | inactive | 2% (inactive) | 0.408% (inactive) |  | inactive | -1.41% (inactive) | -2.24% (inactive) | inactive | inactive | inactive | -13.2% (inactive) |  | inactive |
| O=C1OC(=O)c2c(Br)c(Br)c(Br)c(Br)c21 | -2.51% and -8.84% | inactive | inactive | -0.218% and -8.01% | 6.1% (inactive) and -5.43% (inactive) | 7.07% (inactive) and -6.85% (inactive) | inactive |  | 0.149% (inactive) and 3.05% (inactive) | inactive | inactive | -1.58% (inactive) and 0.554% (inactive) | 0.713% (inactive) and 0.326% (inactive) |  | inactive | inactive |  | inactive | inactive |
| Nc1cccc(O)c1 | -4.39% | inactive | inactive | 6.84% | 1.85% (inactive) | -7.53% (inactive) | inactive |  | -1.16% (inactive) |  | inactive | 2.45% (inactive) | 0.244% (inactive) | inactive | inactive | inactive | -0.321% (inactive) |  |  |
